Only some compounds are listed: those with a hit (about 2.3% of all), similar ones and a draw of the others.
MEKK2 WT-MEK5: raises or lowers MEK5 binding to wildtype human MEKK2 PB1 domain; actives 1.1% (n = 290,000); bead flow cytometry, Alexa488-MEK5 binding to MEKK2 WT; actives lie on both sides; binding response (% of control), % at 10 µM; Q9Y2U5; AID 1531; in the data active = binding response below about 67% or above about 130%
MEKK3 PB1 HTS: MEKK3-MEK5 PB1 interaction, increase or decrease; bead-based flow cytometry, Alexa488-MEK5 binding to MEKK3; actives lie on both sides; 0 = blocked by unlabeled MEK5, 100 = vehicle; binding response (% of control), % at 10 µM; actives 1.4% (n = 290,000); Q99759;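 active = binding response more than 3 SD above or below the average of its plate-row segment, actives on both sides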;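 note: Alexa488 bead fluorescence after subtracting the streptavidin-only scavenger bead signal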
UBC13 inh: inhibitors of human UBC13 polyubiquitin chain formation; P61088; TR-FRET; inhibition, % at 20 µM; actives 0.47% (n = 330,000); AID 485273; in the data active = inhibition above about 45%, passing the limit was not always enough
Target sequence (P61088 whole entry, looked up): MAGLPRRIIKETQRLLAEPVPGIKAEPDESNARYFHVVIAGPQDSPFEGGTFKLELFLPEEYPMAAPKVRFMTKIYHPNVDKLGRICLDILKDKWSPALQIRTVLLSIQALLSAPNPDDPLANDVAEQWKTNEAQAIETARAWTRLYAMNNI
MEKK2 mut-MEK5: signal of MEK5 binding to mutant human MEKK2 PB1 domain. bead flow cytometry, Alexa488-MEK5 binding to MEKK2 mutant. percent response, % at 10 µM. actives 0.35% (n = 290,000). AID 1530; in the data active = percent response above about 24%, passing the limit was not always enough
MEKK2wt confirm: raises or lowers MEK5 binding to wildtype human MEKK2, retest; shares compounds with MEKK3 PB1 HTS; bead flow cytometry, Alexa488-MEK5 binding to MEKK2 WT; actives lie on both sides; binding response (% of control), % at 10 µM; actives 2.4% (n = 5,900); in the data active = binding response below about 16% or above about 210%; inactive = in between
MEKK2mut-MEK5: signal of MEK5 binding to mutant human MEKK2, retest. percent response, % at 10 µM. AID 1893. actives 2% (n = 5,900). bead flow cytometry, Alexa488-MEK5 binding to MEKK2 mutant. shares compounds with MEKK3 PB1 HTS; in the data active = percent response mostly above about 71%, no sharp cut-off; inactive = mostly below about 38%;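 note: higher means compound restores mutant binding toward wildtype level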
MEKK3 confirm: confirmation of inhibitors of MEK5 binding to human MEKK3 | binding response (% of control), % at 10 µM | bead flow cytometry, Alexa488-MEK5 binding to MEKK3; active compounds read low | AID 1894 | actives 1.8% (n = 5,900) | shares compounds with MEKK3 PB1 HTS;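 active = binding response below 72% of control, or above a set upper limit, though filed actives all read lower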;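 note: lower values mean stronger disruption of MEK5 binding to MEKK3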
Each line names hits and unclear results; the compound was inactive in the other large screens (follow-up assays come after a bar, where shown); [ ] = remark or other dose.

Cc1ccc(S(=O)(=O)N(CC(=O)N=Nc2c(O)[nH]c3ccccc23)c2cccc(C)c2)cc1	MEKK3 PB1 HTS 150.0 | MEKK2wt confirm inactive | MEKK2mut-MEK5 inactive | MEKK3 confirm inactive
CCC1SC2=NC(C)=C(C(=O)OCCOC)C(/C=C/c3ccccc3OC)N2C1=O (centres undefined)	MEKK3 PB1 HTS 124.0 | MEKK2wt confirm inactive | MEKK2mut-MEK5 inactive | MEKK3 confirm inactive
COc1cccc(CNCCc2c[nH]c3ccccc23)c1OCc1ccccc1	MEKK2 WT-MEK5 165.0, MEKK2 mut-MEK5 58.0 | MEKK2wt confirm inactive | MEKK2mut-MEK5 inactive | MEKK3 confirm inactive
COc1ccc(NC(=O)COC(=O)c2ccc([N+](=O)[O-])o2)cc1Cl	MEKK3 PB1 HTS 131 | MEKK2wt confirm inactive | MEKK2mut-MEK5 inactive | MEKK3 confirm inactive
Cc1noc(C)c1COc1ccc(C(=O)NCCc2ccc(F)cc2)cc1	none (no result: MEKK2 WT-MEK5, MEKK3 PB1 HTS, MEKK2 mut-MEK5)
Cc1cc(-c2cc(N)n(-c3ccccc3)n2)c(C)n1C1CCCC1	MEKK2 WT-MEK5 -5.0[inhibitor] | MEKK2wt confirm inactive | MEKK2mut-MEK5 inactive | MEKK3 confirm inactive
Cc1ccc(S(=O)(=O)NCCC(=O)OCC(=O)NC(=O)c2cccn2C)cc1	none
COC(=O)C(Cc1ccccc1)NC(=O)C12CC3CC(CC(C3)C1)C2 (centres undefined)	MEKK3 PB1 HTS 134.0 | MEKK2wt confirm inactive | MEKK2mut-MEK5 inactive | MEKK3 confirm inactive
CC(=O)N[C@H]1[C@H](Oc2ccc3c(c2)CCC2C3CC[C@]3(C)C(=O)CCC23)O[C@H](CO)[C@@H](O)[C@@H]1O (some centres undefined)	none
COc1cc(C2C(C(=O)c3ccc(C)o3)=C(O)C(=O)N2CCN2CCOCC2)ccc1OCCC(C)C (centres undefined)	none
O=C(CC1C(=O)NCCN1CC1CCCCC1)NCCc1ccc(F)cc1 (centres undefined)	MEKK2 WT-MEK5 139 | MEKK2wt confirm inactive | MEKK2mut-MEK5 inactive | MEKK3 confirm inactive
COc1ccc2[nH]c(C)c(CCNC(=S)Nc3ccc(F)cc3)c2c1	none
COC(=O)c1ccc(C)c(NC(=O)CN(c2ccccc2)S(=O)(=O)N(C)C)c1	none
Cc1nn(CC2CC2)c(=O)n1-c1ccc(F)cc1	MEKK3 PB1 HTS 129.0 | MEKK2wt confirm inactive | MEKK2mut-MEK5 inactive | MEKK3 confirm inactive
CCC12CN3CC(CC)(CN(C1)C3c1c(O)ccc3ccccc13)C2=O (centres undefined)	none (no result: UBC13 inh)
COc1ccccc1CNC(=O)CCS(=O)(=O)c1ccc2c(c1)CC(C)N2C(=O)C1CC1 (centres undefined)	none
Cc1ccc2[nH]c(=O)c(C3=NN(C(=O)CCC(=O)O)C(c4cccs4)C3)c(-c3ccccc3)c2c1 (centres undefined)	MEKK3 PB1 HTS 133.0 | MEKK2wt confirm inactive | MEKK2mut-MEK5 inactive | MEKK3 confirm inactive
O=C(Nc1ccc(C(F)(F)F)cc1)c1cc(S(=O)(=O)NCC2COc3ccccc3O2)ccc1F (centres undefined)	MEKK3 PB1 HTS 136.0 | MEKK2wt confirm inactive | MEKK2mut-MEK5 inactive | MEKK3 confirm inactive
COc1ccc(-c2nc(-c3ccccc3)nc(N3CCN(C)CC3)c2C#N)cc1	MEKK2 WT-MEK5 152 | MEKK2wt confirm inactive | MEKK2mut-MEK5 inactive | MEKK3 confirm inactive
Cc1oc(-c2ccc(Cl)cc2)nc1CN1CCC(C(=O)NCc2cccs2)CC1	none
CCOC(=O)COc1c(OC)cc(Cl)cc1C1NC(=O)NC(C)=C1C(C)=O (centres undefined)	none
CCCC(c1nnnn1Cc1ccc(OC)cc1)N1CCN(C(=O)c2ccco2)CC1 (centres undefined)	none
COc1cc(OC)c2c(-c3ccccc3)cc(=O)oc2c1C(CCN1CCN(c2ccccc2)CC1)c1ccc(N(C)C)cc1 (centres undefined)	none
CCOC(=O)/C(N=Nc1c(Br)cc(Br)cc1Br)=C(\C)O	MEKK3 PB1 HTS 126.0 | MEKK2wt confirm inactive | MEKK2mut-MEK5 inactive | MEKK3 confirm inactive
Cc1cccc(C)c1NC(=O)C(=O)NCCCN1CCOCC1	MEKK3 PB1 HTS 61[inhibitor] | MEKK2wt confirm inactive | MEKK2mut-MEK5 inactive | MEKK3 confirm inactive
CNC(=O)C(=O)Nc1c(C)cc(C)cc1C	MEKK3 PB1 HTS 134 | MEKK2wt confirm -1.0[inhibitor] | MEKK2mut-MEK5 inactive | MEKK3 confirm 0.0
CCN(CC)CCOC(=O)c1ccc(NC(=O)CCCN2C(=O)/C(=C\c3cccs3)SC2=S)cc1	MEKK2 WT-MEK5 154 | MEKK2wt confirm inactive | MEKK2mut-MEK5 inactive | MEKK3 confirm inactive
CC(C)CCNC(=O)C(=O)NCc1ccccc1	MEKK3 PB1 HTS 49.0[inhibitor] | MEKK2wt confirm inactive | MEKK2mut-MEK5 inactive | MEKK3 confirm inactive
NNC(=O)c1nn(-c2ccc(Cl)cc2)ccc1=O	none
CC(=O)NC(c1cc(Cl)c2cccnc2c1O)C(C)C (centres undefined)	none (no result: MEKK2 WT-MEK5, MEKK3 PB1 HTS, MEKK2 mut-MEK5)
CCOC(=O)C1=C(C)Nc2sc(C(=O)c3ccc(F)cc3)c(N)c2C1c1ccc(C(=O)OC)cc1 (centres undefined)	none
CCc1ccccc1NC(=O)C1CCCN1C(=O)Nc1ccc(C)cc1 (centres undefined)	none
CCOC(=O)c1ccc(N2CCN(c3ccccc3F)CC2)c(NC(=O)Nc2ccccc2)c1	MEKK2 WT-MEK5 30[inhibitor] | MEKK2wt confirm inactive | MEKK2mut-MEK5 inactive | MEKK3 confirm inactive
Cn1c(=O)[nH]c(=O)c2[nH]c(N(Cc3ccccc3)Cc3ccccc3)nc21	MEKK3 PB1 HTS 122 | MEKK2wt confirm inactive | MEKK2mut-MEK5 inactive | MEKK3 confirm inactive
CN(C)CCCN(C(=O)c1ccco1)c1nc2c(F)cc(F)cc2s1	none
CCn1c(SCC(=O)Nc2ccc(N(C)C)cc2)nnc1-c1ccco1	none
CCCCSCCCNC(=O)Nc1ccc(C)c(C)c1	none
CN(CC(=O)Nc1ccc(Cl)cc1)CC(=O)Nc1ccc(F)c(F)c1F	MEKK3 PB1 HTS 131 | MEKK2wt confirm inactive | MEKK2mut-MEK5 inactive | MEKK3 confirm inactive
C=CCN1C(=O)/C(=C/c2ccc(-c3ccc(F)cc3)o2)SC1=S	MEKK2 WT-MEK5 18.0[inhibitor], MEKK3 PB1 HTS 49.0[inhibitor] | MEKK2wt confirm inactive | MEKK2mut-MEK5 inactive | MEKK3 confirm 62.0
CC(C)C(NC(=S)NCc1ccccc1)C(=O)O (centres undefined)	MEKK2 WT-MEK5 43.0[inhibitor], MEKK3 PB1 HTS 34.0[inhibitor] | MEKK2wt confirm inactive | MEKK2mut-MEK5 inactive | MEKK3 confirm inactive
CCOC(=O)C1=C(O)c2ccccc2C(=O)/C1=C\c1ccc(C)cc1	MEKK3 PB1 HTS 68.0[inhibitor] (no result: UBC13 inh) | MEKK2wt confirm inactive | MEKK2mut-MEK5 inactive | MEKK3 confirm inactive

Bioassay records (PubChem)
